We go through 90 molecules from PubChem BioAssay AID602438 (Sanford-Burnham Center for Chemical Genomics, 2012).

As usually defined, the inhibition is the change of the read-out against control, counted positive when it falls.

Among all 360,000 compounds or so, about 3,100 (0.86%) were called active. Shown is part of a subset that was picked to be rich in actives. Unmarked numbers belong to inactive results.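 How the source made its calls: active means inhibition or corrected inhibition above about 18%, plus a signal ratio from 0.5 to 1.5 (limit read from the data, passing the limit was not always enough); inactive means the rest.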

The target in this experiment is Neuropilin-1 (Homo sapiens) (UniProt O14786). Description: modulators of CendR peptide binding to NRP-1, primary screen, biochemical, fluorescence polarization, uHTS (AID 602438). As to conditions: FAM-RPARPAR peptide binding to NRP-1, fluorescence polarization; at 25 µM; active compounds read high.
Sequence of Neuropilin-1 (Homo sapiens) (O14786 whole entry, looked up): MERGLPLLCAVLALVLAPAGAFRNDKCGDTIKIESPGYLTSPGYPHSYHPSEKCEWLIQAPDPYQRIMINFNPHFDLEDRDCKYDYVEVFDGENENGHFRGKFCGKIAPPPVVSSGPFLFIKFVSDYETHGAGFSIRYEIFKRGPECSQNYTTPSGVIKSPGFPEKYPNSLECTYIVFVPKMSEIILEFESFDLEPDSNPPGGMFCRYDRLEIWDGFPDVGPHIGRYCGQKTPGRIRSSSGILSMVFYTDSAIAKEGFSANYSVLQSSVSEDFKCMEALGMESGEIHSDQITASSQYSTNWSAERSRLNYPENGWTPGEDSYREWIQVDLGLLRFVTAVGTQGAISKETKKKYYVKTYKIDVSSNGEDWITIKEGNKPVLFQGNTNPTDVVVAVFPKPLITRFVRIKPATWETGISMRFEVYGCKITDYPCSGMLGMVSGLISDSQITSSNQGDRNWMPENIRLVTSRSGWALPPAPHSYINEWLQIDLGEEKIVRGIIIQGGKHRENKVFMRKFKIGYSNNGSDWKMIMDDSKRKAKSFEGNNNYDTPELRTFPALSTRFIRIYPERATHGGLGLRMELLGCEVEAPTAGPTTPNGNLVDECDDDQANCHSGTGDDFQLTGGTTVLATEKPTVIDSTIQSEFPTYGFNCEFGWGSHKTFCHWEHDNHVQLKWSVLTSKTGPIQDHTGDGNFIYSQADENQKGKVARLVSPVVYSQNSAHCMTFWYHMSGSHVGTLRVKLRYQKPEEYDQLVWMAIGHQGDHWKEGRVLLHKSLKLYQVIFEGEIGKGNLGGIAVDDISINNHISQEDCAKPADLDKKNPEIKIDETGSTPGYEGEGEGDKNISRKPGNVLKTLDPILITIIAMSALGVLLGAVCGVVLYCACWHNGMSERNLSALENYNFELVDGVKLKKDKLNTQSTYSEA
Turning to `O=C(NC(=O)c1ccccc1N1CCCCC1)Nc1ccc(Br)cc1`, the inhibition is 5.9%.
For `CCc1oc(-c2ccc(OC)cc2)c(C(=O)OCCCCCO)c1C(C)OCCO` (stereo not given) the value was 23% (active); for `COc1cccc(CNC(=O)C2CCN(S(=O)(=O)c3cccc4cccnc34)CC2)c1`, -3%.
On to `CCOC(=O)C1(C)CCCN(C(=O)c2ccc(N(C)C)cc2)C1` (stereo not given), for which the inhibition is -8.3%.
For `Cc1cccc(NC(=O)C2CCN(C(=O)NC3CCCCC3)CC2)c1` the value was -7.7%; for `Cn1c(N)c(C(=O)COC(=O)/C=C/c2cccc(C(F)(F)F)c2)c(=O)n(C)c1=O`, 4.9%; for `CC1CCC(NC(=O)CN(C)S(=O)(=O)c2ccc3c(c2)c(=O)n(C)c(=O)n3C)CC1` (stereo not given), 25.4% (active).
The value for `Cc1cccc(C)c1NC(=O)C(c1cccc(F)c1)N1CCN(C)CC1` (stereo not given) was 1.1%.
For `Cc1ccc(CN(CC(=O)NC2CCCCC2)C(=O)c2csnn2)cc1` the value was 24.5% (active); for `COc1ccc(CN(C)C(C)C(=O)NC2CCCc3ccccc32)cc1` (stereo not given), -9.8%; for `O=C(COC(=O)c1cccnc1Cl)NC12CC3CC(CC(C3)C1)C2`, 8%.
Turning to `O=C(Nc1cccc(OCC(=O)N2CCOCC2)c1)C1CCCCC1`, the inhibition was 21.3% (active).
Consider `Cc1cccc(OCC(=O)NC2CC(C)(C)NC(C)(C)C2)c1`, for which the inhibition is -1.1%.
For `CC(C)C1Cc2[nH][nH]c(=O)c2C(c2ccc(Cl)cc2)O1` (stereo not given) the value was -4.6%; for `O=P(c1cccs1)(c1cccs1)c1cccs1`, 6.4%; for `COc1ccc(COCCN2CCN(S(=O)(=O)c3ccccc3)CCC2=O)cc1`, 28.5% (active).
The value for `O=C(N[C@H]1CC[C@H](CC(=O)N2CCCCC2)O[C@@H]1CO)c1cccc(F)c1` was -5%; that for `CCNC(=S)N(CCc1c(C)[nH]c2ccc(C)cc12)Cc1ccco1` was -23.4%.
In the case of `CCN(CC)S(=O)(=O)c1ccc(CNC(=O)CN2C(=O)NC3(CCc4ccccc43)C2=O)cc1` (stereo not given), the inhibition is -10.1%.
With `N#Cc1cccc(CN2CCC(=O)N([C@H](CO)c3ccccc3)CC2)c1`, the inhibition was 9.5%.
Regarding `CCCN1C2CCCC1CC(NC(=O)NC13CC4CC(CC(C4)C1)C3)C2` (stereo not given), the inhibition is 5.4%.
As to `COCCNC(=O)C1C(=O)Nc2ccccc2C(=O)N1c1ccc2c(c1)OCCO2` (stereo not given), the inhibition was -11.4%.
The value for `O=C(C1CCCO1)N(c1ccc(F)cc1)C1C=CS(=O)(=O)C1` (stereo not given) was -10.6%; that for `CC(C)Cn1cnc2c(SCc3ccc(Cl)cc3)nc(N)nc21` was 20.8% (active).
Take `CC(C)Oc1ccc(C(CC(=O)N2CCOCC2)C(C)C)cc1` (stereo not given): the inhibition was 9%.
For the molecule `COc1cc(/C=C/C(=O)OCC(=O)Nc2cccc(Oc3ccccc3)c2)ccc1O`, the inhibition is -3.6%.
For `OCC[C@H]1C[C@H](O)[C@@H](O)[C@]2(CCCCO2)O1` the value was 28.3% (active); for `CC1OC2C(OC1C)N(S(C)(=O)=O)CCN2S(C)(=O)=O` (stereo not given), -3.5%; for `CCN(CC)P(=O)(C(NC(=O)OC)C(F)(F)C(F)(F)C(F)(F)C(F)F)N(CC)CC` (stereo not given), 0.3%.
Turning to `CCCCC1=CC2=CC(=O)C(C)(OC(=O)CC)C(=O)C2=CN1CCCOC(C)C` (stereo not given), the inhibition was 29.4% (active).
For the molecule `COc1ccc(NC(=O)c2cc(=O)[nH]c3ccccc23)cc1S(=O)(=O)N1CCOCC1`, the inhibition was 26.2% (active).
The value for `CC1=NN(C(=O)c2ccccc2Br)C(O)(c2cccnc2)C1` (stereo not given) was -1.7%.
The value for `Cc1nc2ccc(C(=O)N(C)CC3CCCN(CCc4ccc(Cl)cc4)C3)cc2[nH]1` (stereo not given) was 8.8%; that for `C[C@@H]1ON(C)[C@H]2C[C@H]3c4cc(N5CCN(C)CC5)ccc4CCN3C(=O)[C@@H]12` was 4.7%; that for `Cc1nn(C)c(Cl)c1CN1CCC(n2nccc2NC(=O)C2CCCC2)CC1` was -2.2%.
As to `COc1ccccc1OCCC(=O)OCC(=O)NCc1ccccc1`, the inhibition is 31.3% (active).
In the case of `COc1ccc(CNC(=O)C2CCN(S(C)(=O)=O)CC2)cc1`, the inhibition is -11.1%.
The value for `N#Cc1ccc(C(=O)Nc2nc(-c3cccs3)c(C(=O)C(F)(F)F)s2)cc1` was 2.3%; that for `Cc1ccc(C2NC(=S)NC3=C2N2CCC3CC2)cc1` (stereo not given) was 11.9%.
`O=C(CSc1nnc(-c2cccnc2)n1Cc1ccco1)c1ccc(Cl)c(Cl)c1`: the inhibition was -25.2%.
As to `COCC1CCN(C(=O)CCc2nnc(C3(c4ccc(Cl)cc4)CCC3)o2)C1` (stereo not given), the inhibition is 11.4%.
The value for `COc1cccc(N(C(=O)CNC(=O)c2ccco2)C(C(=O)NC2CCCCC2)c2cccnc2)c1` (stereo not given) was 5.7%; that for `NC(=O)COc1ccccc1C(=O)NC12CC3CC(CC(C3)C1)C2` was -2.6%; that for `CCN(Cc1ccccc1)S(=O)(=O)c1cc(C(=O)O)ccc1OC` was 13.4%.
`CN(C)C(CNC(=O)c1cc(Br)c(Br)s1)c1ccco1` (stereo not given): the inhibition was -4.5%.
In the case of `CCOc1ccc(NC(=O)CC(Cc2ccc(Cl)cc2)C(=O)O)cc1` (stereo not given), the inhibition is 1.1%.
For `CC(C)(C)S(=O)(=O)c1ccccc1-c1noc(-c2ccccc2)c1C(N)=O` the value was 42.7% (active).
The value for `CCNC(=O)COC(=O)/C=C/c1c(C)nn(Cc2cccc(OC)c2)c1Cl` was -6.8%; that for `COc1ccc(CCc2nc(-c3cccs3)no2)cc1` was -5.8%; that for `Cc1ccc(S(=O)(=O)NNC(=O)/C=C/c2cccc(F)c2)cc1` was 20.7% (active).
Regarding `O=C(/C=N/O)Nc1ccccc1`, the inhibition was 3.7%.
For `COc1ccc(Cl)cc1-c1cc(C(=O)Nc2cc(OC)c(OC)c(OC)c2)[nH]n1` the value was 5.6%; for `COc1ccc(C(=O)NC2CC(C)(C)NC(C)(C)C2)cc1OC`, -3.8%; for `CCN(CC)C(=O)CSC(Nc1cccc(F)c1)=C(C#N)C#N`, -180%.
For `CCC(C(=O)NC1CCCC1)N(C(=O)c1snc(C(N)=O)c1N)c1ccc2c(c1)OCCO2` (stereo not given) the value was 5.9%; for `COc1ccccc1-c1nnc2n1N=C(c1ccc(OC(F)F)c(OCC3CC3)c1)CS2`, 18.8% (active); for `C=CCNC(=O)COc1coc(CN2CCN(Cc3ccccc3)CC2)cc1=O`, 2%.
The value for `CCOC(=O)C1(C)CCCN(C(=O)c2ccc(F)c(Cl)c2)C1` (stereo not given) was 16.4%.
In the case of `CCN(CC(=O)Nc1c(F)cccc1F)C(=O)c1cnc(C)cn1`, the inhibition was 3.1%.
The value for `O=C(CSc1nnc(-c2cnccn2)n1Cc1ccco1)c1ccc(Cl)c(Cl)c1` was 3.3%; that for `COCC1CCCN(C(=O)c2ccc3oc(C(C)C)nc3c2)C1` (stereo not given) was -5.1%; that for `CC12COC3(C(=O)Nc4ccc(Cl)cn4)CC1CCC32C` (stereo not given) was -0.2%.
For `CCOC(=O)C(C)n1cnc2scc(-c3ccc(C)c(C)c3)c2c1=O` (stereo not given) the value was 9.9%; for `Cc1ccc(N(C(=O)CNC(=O)c2ccco2)C(C(=O)NC2CCCC2)c2ccncc2)cc1` (stereo not given), 18.5% (active).
For the molecule `CCN(CC(=O)N1CCCC1)S(=O)(=O)c1ccc(F)cc1`, the inhibition is 9.2%.
The value for `Cc1ccc(C(=O)Nc2ccccc2-c2ccccc2)cc1S(=O)(=O)Nc1ccccc1` was 29.8% (active).
Turning to `Cc1ccc(S(=O)(=O)N(CC(O)CN2CCCCC2)c2cccc([N+](=O)[O-])c2)cc1` (stereo not given), the inhibition is -0.8%.
Consider `Cc1ccc2c(c1)C1CN(C)CCC1N2C(=S)Nc1ccc(Cl)cc1Cl` (stereo not given), for which the inhibition was -11.4%.
In the case of `COC(=O)c1cc(OCC(=O)NC2CCCc3ccccc32)cc(C(=O)OC)c1` (stereo not given), the inhibition is 11.6%.
The value for `CCOC(=O)c1cc2n(c1N)-c1ccccc1C2=O` was 29.5% (active); that for `COc1ccc(C(=O)NCc2ccc(Cl)cc2)cc1S(=O)(=O)N1CCCC1` was 4.6%.
For `O=C(CN1CCN(Cc2ccc(F)cc2Cl)C1=O)NCc1cccs1` the value was -1.9%; for `OC(CNC1CCCC1)COc1ccc(F)cc1` (stereo not given), -0.8%; for `COc1ccc(OC)c(S(=O)(=O)Nc2ccccc2F)c1`, -3.6%.
`CCc1cc2c(=O)c(-c3nc4ccccc4n3C)c(CCCC(=O)O)oc2cc1OC(=O)C(C)(C)C`: the inhibition is 3.6%.
As for `COc1ccc(OC)c(S(=O)(=O)NCCC(C)C)c1`, the inhibition is 6.4%.
For `CN(C)CCOC(=O)C(c1ccccc1)C1(O)CCCC1` (stereo not given) the value was 5.3%.
Take `COc1cc(OC)c2c(-c3cccc(-c4cccc(N)c4)c3)cc(=O)oc2c1`: the inhibition was -8.2%.
With `CCc1ccc(-c2nc(SCC(=O)NC3CCCC3)n[nH]2)cc1`, the inhibition is -8.8%.
The value for `COc1ccc(S(=O)(=O)/N=C2\C=C(NS(=O)(=O)c3ccccc3)C(=O)c3ccccc32)cc1` was 41.6% (active).
For `Cc1nc(S(=O)(=O)c2ccc(Br)cc2)nc2c1CCC2` the value was 0.1%.
For `COCCNC(=O)C1CCCN(Cc2ccccc2Cl)CC1` (stereo not given) the value was 2%.
`CCCCNC(=O)C1(O)c2ccccc2NC(=O)N1c1ccc(Cl)cc1` (stereo not given): the inhibition is 3.9%.
For `C[C@H]1CC[C@]2(O[C@@H](CCO)C[C@@H](O)[C@@H]2O)O1` the value was 13.5%; for `CNC(=O)N1c2ccccc2C=Cc2ccccc21`, 2.6%; for `Nc1cccc(OCCCCCOc2cccc(N)c2)c1`, 7%.
For `CCc1ccccc1NC(=O)CN(C)S(=O)(=O)c1ccc2c(c1)c(=O)n(C)c(=O)n2C` the value was 7.6%; for `CC(C)(C)C(=O)c1cnc(Nc2ccccc2)s1`, 37.4% (active); for `Cc1cc2oc(=O)cc(-c3ccccc3)c2c(C)c1-c1ccc(OC(F)(F)F)cc1`, 0.8%.
Take `CCOC(=O)C1CCN(C(=O)CN2C(=O)NC(C)(c3ccc4cc(OC)ccc4c3)C2=O)CC1` (stereo not given): the inhibition is -3.2%.
